Measured values published in PubChem BioAssay (NCI).
About 79,000 compounds went through this panel and 15% of them were active in at least one assay; those are over-represented in the sample as a whole. Unmarked numbers belong to inactive results. Active and inactive are the calls of the source. Cut-off read from the data, not from the text of the source: active = growth inhibition above about 70%; inactive = the rest.

Experiments:
[1] = NCI Yeast Anticancer Drug Screen. Data for the rad50 strain (AID 155);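 note: 0% = growth of vehicle-only cultures of the same strain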; conditions: S. cerevisiae rad50 strain growth inhibition; at 50.0 µM; active compounds read high
Procedure, shortened: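 Growth of the mutant yeast was measured after compound exposure and referenced to vehicle-treated cultures.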

[2] = NCI Yeast Anticancer Drug Screen. Data for the mec2-1 strain (AID 157); conditions: S. cerevisiae mec2-1 strain, at 50.0 µM, active compounds read high
Procedure, shortened: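 Vehicle-treated cultures served as reference for growth inhibition of compound-exposed mec2-1 yeast.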

[3] = NCI Yeast Anticancer Drug Screen. Data for the sgs1 mgt1 strain (AID 161);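 note: 0% = growth of cultures given vehicle only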; conditions: S. cerevisiae sgs1 mgt1 strain, at 50.0 µM, active compounds read high
Procedure, shortened: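 Inhibition of yeast growth, normalised to vehicle-treated controls, is reported for a strain bearing genetic alterations in DNA damage repair.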

[4] = NCI Yeast Anticancer Drug Screen. Data for the cln2 rad14 strain (AID 165);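 note: 0% = growth equal to vehicle treated cultures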; conditions: S. cerevisiae cln2 rad14 strain, at 50.0 µM, active compounds read high
Procedure, shortened: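 Each compound was tested on cln2 rad14 yeast. Inhibition of growth was calculated against vehicle-exposed controls.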

[5] = NCI Yeast Anticancer Drug Screen. Data for the bub3 strain (AID 167); conditions: S. cerevisiae bub3 mutant strain, at 50.0 µM, active compounds read high
Procedure, shortened: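 Whole-cell yeast assay. The mutant strain was incubated with compounds, and growth inhibition was determined by comparison with vehicle-treated cells.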

[6] = NCI Yeast Anticancer Drug Screen. Data for the mlh1 rad18 strain (AID 175); conditions: S. cerevisiae mlh1 rad18 strain growth inhibition; at 50.0 µM; active compounds read high
Procedure, shortened: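 Vehicle-treated cultures served as the reference for growth inhibition in a yeast strain carrying DNA damage repair alterations exposed to each compound.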

Row | SMILES | growth inhibition [1] | growth inhibition [2] | growth inhibition [3] | growth inhibition [4] | growth inhibition [5] | growth inhibition [6]
1 | Nc1nc(N)c(N=Nc2ccc(S(=O)(=O)NC(=O)c3ccccc3)cc2)c(=O)[nH]1 | -8.4% | -4.3% | -6.9% | -9.35% | -2.55% | -8.9%
2 | O=C(O)/C(=C\c1ccccc1Cl)S(=O)(=O)c1ccccc1 | -25.5% | -6.45% | -12.6% | -0.35% | -16% | 15.1%
3 | O=c1[nH]cc(CO)c(=O)[nH]1 | 0.35% | 4.8% | -1.7% | 6% | 11.9% | -4%
4 | Cc1cccc(NC(=O)CCCCCCCCC(=O)Nc2cccc(C)c2C)c1C | -4.8% | 0.7% | -2.3% | -41.4% | -2.05% | 12.2%
5 | CCOC(=O)Cc1cc(=O)oc2cc(O)ccc12 | -22.9% | 2.3% | 4.1% | 22.7% | -1.8% | -1.1%
6 | CNc1cccc2c1C(C)C[C@]1(C)C(=O)Nc3ccccc3[C@H]21 (stereo partly specified) | -36.5% | -19.7% | -22.6% | -31.1% | -35.8% | -80.3%
7 | CCCCNCCCC | 2.15% | 2% | -27.1% | -3.65% | -8% | -16.6%
8 | Nc1nc2[nH]c(=O)c(C(=O)O)nc2c(=O)[nH]1 | 8.35% | -6.15% | -5.05% | -16.6% | 10.4% | -11.6%
9 | Nc1cccc(CNC(=O)COc2ccc(Cl)c(Cl)c2)c1 | 84.7% (active) | 68.9% | 89.7% (active) | 77.2% (active) | 79.8% (active) | 82.8% (active)
10 | C/C(CCc1ccccc1)=N\Nc1ccc([N+](=O)[O-])cc1[N+](=O)[O-] | -31.9% | -44.6% | -2.9% | -17% | -17.4% | -19.4%
11 | O=C(O)CC1OCC=C2C[N+]3([O-])CCC45c6ccccc6NC4C1C2CC53 (stereo unspecified) | -1.5% | 19.7% | -16.1% | -31.9% | -35.4% | 10.6%
12 | COc1ccc(O)c(/C=N/NC(N)=S)c1 | 23.8% | -24.8% | -4.45% | -115% | -24.8% | -11.4%
13 | Cc1cc(C)c2c(c1)CC(C)(C)C(=O)OC2=O | -16.2% | -23.9% | -9.65% | 2.4% | -10.3% | -11.2%
14 | CSc1nsc(SC)c1C(N)=O | -0.25% | -17.6% | 15.3% | 12.5% | 16.2% | -0.85%
15 | O=C(NC1CCCCC1)C1C(=O)C(=O)N(C2CCCCC2)C1=O (stereo unspecified) | -14.5% | -1.35% | -13.9% | -8.65% | -5.8% | -28.2%
16 | NC(=O)Cc1c[nH]c2ccc(Br)cc12 | -24.1% | -53.8% | -8.4% | 11.4% | -20.7% | -13.2%
17 | C=CS(=O)(=O)c1ccc(NC(=O)Nc2ccc(Cl)cc2)cc1 | -0.55% | 1.7% | -8.8% | 12.8% | 1.25% | 5.85%
18 | COc1ccc(CNc2nc3ccc(C(F)(F)F)cc3nc2-c2ccccc2)cc1OC | -33.8% | 3.7% | 17.6% | 6.45% | 1.05% | -11.9%
19 | CCC([NH-])(CC)C[NH-].[Cl][Pt+2][Cl] | 2.3% | 13.4% | -31.4% | -1.45% | -14.1% | -44.6%
20 | O=C(Cl)c1ccc2c(c1)C(=O)OC2=O | 22.5% | -8.9% | -11.2% | 5.4% | 9.55% | -10.4%
21 | CSc1cc(Cl)c(C)cc1S(=O)(=O)NC(=O)NNc1cccc(C(F)(F)F)n1 | 15.2% | 5.25% | 9.5% | -5.4% | -4.9% | 24.6%
